Measured values from PubChem BioAssay (NCI).
About 79,000 compounds went through this panel and 15% of them were active in at least one assay; those are over-represented in the sample as a whole. Unmarked numbers belong to inactive results. Activity calls are given as the source filed them. No stated cut-off is given here; in the data, active means growth inhibition above about 70%; inactive means the rest.

How the values were obtained:
[1] = NCI Yeast Anticancer Drug Screen. Data for the rad50 strain (AID 155);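 further: 0% = growth of vehicle-only cultures of the same strain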; conditions: S. cerevisiae rad50 strain growth inhibition; at 50.0 µM; active compounds read high
In short: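 Vehicle-treated cultures provide the reference for the growth inhibition reported for compound-exposed, repair-deficient yeast.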

[2] = NCI Yeast Anticancer Drug Screen. Data for the mec2-1 strain (AID 157); conditions: S. cerevisiae mec2-1 strain, at 50.0 µM, active compounds read high
In short: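 Vehicle-treated cultures served as reference for growth inhibition of compound-exposed mec2-1 yeast.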

[3] = NCI Yeast Anticancer Drug Screen. Data for the sgs1 mgt1 strain (AID 161);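 further: 0% = growth of cultures given vehicle only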; conditions: S. cerevisiae sgs1 mgt1 strain, at 50.0 µM, active compounds read high
In short: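 Read-out: growth inhibition vs vehicle controls. Cells: mutant yeast strain deficient in DNA damage repair.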

[4] = NCI Yeast Anticancer Drug Screen. Data for the cln2 rad14 strain (AID 165);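 further: 0% = growth equal to vehicle treated cultures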; conditions: S. cerevisiae cln2 rad14 strain, at 50.0 µM, active compounds read high
In short: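 Each compound was tested on cln2 rad14 yeast. Inhibition of growth was calculated against vehicle-exposed controls.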

[5] = NCI Yeast Anticancer Drug Screen. Data for the bub3 strain (AID 167); conditions: S. cerevisiae bub3 mutant strain, at 50.0 µM, active compounds read high
In short: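 Mutant yeast screening strain plus compound; vehicle-treated cultures serve as the 0% inhibition reference.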

[6] = NCI Yeast Anticancer Drug Screen. Data for the mlh1 rad18 strain (AID 175); conditions: S. cerevisiae mlh1 rad18 strain growth inhibition; at 50.0 µM; active compounds read high
In short: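 Vehicle-treated cultures served as the reference for growth inhibition in a yeast strain carrying DNA damage repair alterations exposed to each compound.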

Row | SMILES | growth inhibition [1] | growth inhibition [2] | growth inhibition [3] | growth inhibition [4] | growth inhibition [5] | growth inhibition [6]
1 | CC(=O)OC1C(COC(=O)c2ccccc2)OC(Nc2ncc(-c3ccc(Br)cc3)s2)C(OC(=O)c2ccccc2)C1OC(=O)c1ccccc1 (configuration not stated) | 1.05% | 15.4% | -5.9% | 31.9% | -3.55% | -39.9%
2 | c1csc(C2N3CCN(CC3)C(c3cccs3)N3CCN2CC3)c1 (configuration not stated) | -1.6% | -16.7% | 23.8% | 10.1% | -5.25% | 3.1%
3 | Clc1ccc2c(c1)nc(-c1ccccn1)n2CCc1ccncc1 | 3.75% | 0.05% | 2.4% | -16.4% | -13.4% | 13.8%
4 | N#CC(NNC(=O)c1ccccc1O)c1cccc(O)c1 (configuration not stated) | 10.8% | -0.25% | 10.6% | -6.7% | 25.7% | -25%
5 | COc1cc(C(C)O)c[n+](Cc2ccccc2)c1 (configuration not stated) | -31.6% | -7.3% | -16.1% | 3.6% | -18.9% | -18.9%
6 | CCS(=O)(=O)/C=C/c1ccco1 | 28.3% | -18.6% | 5.45% | -36.9% | 19.6% | -14.9%
7 | O=C(O)/C(=C/c1ccc([N+](=O)[O-])cc1)c1ccc([N+](=O)[O-])cc1 | 6.9% | -4% | 2.05% | -35.4% | -1.7% | 1.55%
8 | CCOC(=O)/C(=C\c1cccc(F)c1)C(C)=O | 20.6% | 15.3% | 7.05% | -4.9% | 13.7% | 41.5%
9 | O=C(O)CSc1n[nH]c(-c2ccco2)n1 | -4.05% | 4.25% | 3% | 14.1% | 11.1% | 7.7%
10 | CCCC(C)(C#N)c1ccc(OC)cc1 (configuration not stated) | 33.8% | 13.2% | 31.6% | 1.65% | 32.4% | -11.8%
11 | CCCCCCP(=O)(CCCCCC)C1CCCCC1 | 98.1% (active) | 99.5% (active) | 99.3% (active) | 97.6% (active) | 99% (active) | 99% (active)
12 | CCOc1ccc2ccccc2c1N | 44% | 15.4% | 24.3% | 4.8% | 51.7% | 46.7%
13 | C=CC(=NC(C)C)N(C)c1ccccc1 | 5.2% | 13.9% | 1.7% | -7.9% | 26.5% | -1.8%
14 | O=S1(=O)c2ccccc2N(O)C2=NCCN21 | -50.1% | -46.7% | -65.8% | -6.35% | -30.9% | -33.9%
15 | NC(=O)N/N=C/C(/C=N/NC(N)=O)[N+](=O)[O-] | -3.8% | -7.4% | -10.3% | -1.75% | -14.6% | 6.8%
16 | CC/C(=N\NC(=O)c1ccncc1)c1ccc(Cl)cc1 | 1.1% | 9.05% | -3.15% | 17.9% | 2.9% | -1.95%
17 | COc1ccc(/C(Cl)=C(\CNc2ccccn2)c2ccccc2)cc1OC | -14.4% | -21.9% | -39.9% | -22.7% | 2.3% | -34.1%
18 | OCC1OC(n2cnc3c(Cl)nc(Nc4ccc(Cl)c(Cl)c4)nc32)CC1O (configuration not stated) | 7.45% | -0.2% | -12.9% | -0.4% | -16.9% | 66%
19 | CC(O)C(C)C(N)C(=O)O (configuration not stated) | 3.7% | 2% | -1.05% | -0.85% | -0.3% | 18.4%
20 | CC(=O)OC1CC2CCCCC21 (configuration not stated) | 10.6% | 7% | -0.6% | 37% | 13.8% | 2.3%
21 | Cc1c(C(=O)CC(=O)C(=O)NC2C3CC4CC(C3)CC2C4)[n+](=O)c2ccccc2n1[O-] (configuration not stated) | -11.1% | 0.8% | -26.7% | 16.3% | -9.8% | -20.4%

Row | SMILES | growth inhibition [1] | growth inhibition [2] | growth inhibition [3] | growth inhibition [4] | growth inhibition [5] | growth inhibition [6]
22 | COc1ccc(/C=[N+](\[O-])c2ccccc2)cc1 (tested in a mixture with another compound) | -2% | 8.2% | 4.1% | 0.4% | -10.8% | 8.35%
23 | CCc1ccccc1NC(=O)COc1ccc(Cl)cc1 | 5.7% | 29.2% | 18.8% | 0.45% | 34.2% | 1.1%
24 | O=C1OC(=O)C2C1C1c3ccccc3C2(Br)c2ccccc21 (configuration not stated) | -3.15% | 13.7% | -0.45% | -6.05% | 3.55% | 7.65%
25 | O=C(O)c1oc(C(=O)O)c(C(=O)O)c1C(=O)O | -15% | -38.1% | -18.6% | -28.6% | -32.1% | 7.6%
26 | O=C(CO)C(O)C(O)C(O)CO (configuration not stated) | 1.65% | -9.75% | -7.45% | 8.75% | 19.9% | 0.95%
27 | CC(C)CC(CC(C)C)NCC(C)OC(=O)c1ccc(N(C)C)cc1 (configuration not stated) | 57.5% | -4.2% | 20.2% | -7.55% | 2.6% | 1.3%
28 | O=C(/C=C/c1ccccc1)NC(Cc1ccccc1)C(=O)O (configuration not stated) | -21% | -11.4% | -8.25% | -5.55% | -14.1% | -12.2%
29 | C=C(C)C(=O)O[C@@H]1C[C@@]2(C)O[C@@H]2C[C@H](O)/C(C)=C/[C@H]2OC(=O)C(=C)[C@@H]21 | -19.6% | -33.1% | -22.5% | 0.35% | -16.5% | -43.1%
30 | Cc1c(O)c2cccc(-c3ccccc3)c2oc1=O | 5.8% | 17.5% | 11.1% | -6.3% | -4.8% | 17.6%
31 | C=CCN1C2Cc3cc(OC)c(OC)cc3C1Cc1cc(OC)c(OC)cc12 | 0.15% | -19.2% | -23.6% | -6.45% | -16.2% | -10.3%
32 | Cn1ncc2c(=O)[nH]c(NN)nc21 | -8.35% | -4.45% | -4.8% | -17.8% | -0.95% | -1.95%
33 | Cc1ccc(Br)c2c1CCC2=O | 1.85% | -5.05% | 0.9% | -52.5% | -23% | 1.65%
34 | CCCC1C(CC)C(NC)C(C#N)(C#N)C1(C#N)C#N (configuration not stated) | 7.05% | 38.9% | 8.95% | 26.3% | 8.3% | 7.25%
35 | C/C(=N\N=C\N(C)S(=O)(=O)c1ccc(C)cc1)c1ccccc1 | -10.7% | -2.8% | -6.3% | -6.25% | 1.55% | -2.7%
36 | Clc1ccccc1SSc1ccccc1Cl | 21.4% | 23.9% | 22.2% | -9.2% | 28.1% | 29.9%
37 | CC(=O)NC(CCCNC(=O)N(C)N=O)C(=O)NCc1ccccc1 (configuration not stated) | -35% | -26.9% | -15.6% | 6.9% | -21.2% | -13.3%
38 | C/C(=N/O)C1c2ccccc2Cc2ccccc21 | -11.5% | -11.8% | -24.4% | -12.8% | -1.8% | -22.5%
39 | O=C(c1ccc(F)cc1)c1ccc2ccccc2c1 | 8.75% | -1.3% | -3.35% | 10.7% | 2% | 5%
40 | c1ccc(C(CCN2CC3CCC(CC3)C2)c2ccccc2)cc1 | 14.6% | -21.4% | -17.9% | -22.6% | -21.9% | 22.6%
41 | O=C1OC(c2ccc(Cl)cc2)=N/C1=C\c1ccc(Cl)c(Cl)c1 | 35.7% | 19.1% | 59.4% | 19.2% | 38.5% | 31.7%
42 | CN1CCCC1=Nc1ccc([N+](=O)[O-])cc1 | 23.1% | -3.55% | 23% | -29.3% | -11.9% | 25.9%
